Results reported in PubChem BioAssay (Tox21).
Inconclusive results are not listed. Activity calls are given as the source filed them. Calls follow the shape of the dose curve; as a rule, active = well fitted activation curve with a large enough effect in the signal ratio in the repeat runs (not every such curve was filed as active); inconclusive = weak or mixed curves, or effect the other way; inactive = no such curve, though single readings can be large or run the other way; the % refers to the signal ratio.

Biological target: Peroxisome proliferator-activated receptor gamma (Homo sapiens) (UniProt P37231)
Sequence (P37231 whole entry, looked up): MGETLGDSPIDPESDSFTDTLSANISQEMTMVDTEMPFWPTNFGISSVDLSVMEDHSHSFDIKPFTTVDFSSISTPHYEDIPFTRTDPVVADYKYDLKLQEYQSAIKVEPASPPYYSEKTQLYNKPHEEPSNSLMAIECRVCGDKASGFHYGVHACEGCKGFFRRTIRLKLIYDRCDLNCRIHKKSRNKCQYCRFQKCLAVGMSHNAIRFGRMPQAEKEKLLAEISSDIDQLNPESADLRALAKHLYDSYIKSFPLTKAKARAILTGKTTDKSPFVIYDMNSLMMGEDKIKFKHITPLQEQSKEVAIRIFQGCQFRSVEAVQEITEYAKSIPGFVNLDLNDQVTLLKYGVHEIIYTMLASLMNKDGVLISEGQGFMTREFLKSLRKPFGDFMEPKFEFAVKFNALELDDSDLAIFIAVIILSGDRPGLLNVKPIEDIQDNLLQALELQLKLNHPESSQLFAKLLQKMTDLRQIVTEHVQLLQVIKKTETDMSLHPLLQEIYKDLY
Assay: qHTS assay to identify small molecule agonists of the peroxisome proliferator-activated receptor gamma (PPARg) signaling pathway (AID 743094)
Settings: HEK293H PPARg-UAS-bla, beta-lactamase FRET ratio, 17 h; series mostly up to 57 µM; activation: at the top concentration
Excerpt: U.S. Tox21 Program National Center for Advancing Translational Sciences [NCATS] NIH Chemical Genomics Center [NCGC] U.S. Environmental Protection Agency [EPA] National Institutes of Environmental Health Sciences [NIEHS] National Toxicology Program [NTP] U.S. Food and Drug Administration [FDA] Tox21 Assay Overview: The peroxisome proliferator-activated receptors (PPARs) are lipid-activated transcription factors of the nuclear receptor superfamily with three distinct subtypes namely PPAR alpha, PPAR delta (also called PPAR beta) and PPAR gamma (PPARg). All these subtypes heterodimerize with Retinoid X receptor (RXR) and these heterodimers regulate transcription of various genes. PPAR-gamma receptor (glitazone receptor) is involved in the regulation of glucose and lipid metabolism. To identify the compounds that activate PPAR-gamma signaling, GeneBLAzer PPAR gamma UAS-bla HEK293H cell line (Invitrogen, Carlsbad, CA, USA) containing a beta-lactamase reporter gene under control of the control of an upstream activator sequence (UAS) stably integrated into HEK293H cells was used to screen Tox21 compound library.
Tox21 Assay Protocol Summary: PPARg-bla cells were dispensed at 3000 cells/6uL/well in 1536-well black wall/clear bottom plates using a Multidrop Combi (Thermo Fisher Scientific, Waltham, MA) dispenser. After the assay plates were incubated at 37C and 5% CO2 for 5 h, 23 nL of compounds dissolved in DMSO, positive controls or DMSO only was transferred to the assay plate by a Pintool station (Kalypsys, San Diego, CA). The assay plates were incubated at 37C for 17 h. After 1 uL of LiveBLAzerTM B/G FRET substrate was added using a Bioraptr Flying Reagent Dispenser (FRD) workstation (Beckman Coulter, Indianapolis, IN, USA), the plates were incubated at room temperature for 1 h, and fluorescence intensity was measured by an Envision plate reader (PerkinElmer, Shelton, CT).
% is scaled to controls: 0 for no effect and ±100 for the full control effect; potency is read from the fitted curve at half-maximal effect.

| Compound | activation | Potency |
| --- | --- | --- |
| c1ccc(CSCc2ccccc2)cc1 | 2% (inactive) |  |
| O=C1CCCCCN1SSN1CCCCCC1=O | -5.86% (inactive) |  |
| CCCCCCC[N+](CC)(CC)CCCCc1ccc(Cl)cc1 | -9.18% [at 26.2 µM] (inactive) |  |
| C=C(C)C(=O)OCC[N+](C)(C)C | 1.37% (inactive) |  |
| Cc1onc(-c2c(Cl)cccc2Cl)c1C(=O)N[C@@H]1C(=O)N2[C@@H]1SC(C)(C)[C@@H]2C(=O)O | 1.05% (inactive) |  |
| CN1CCN(CCC(=O)N2c3ccccc3Sc3ccc(C(F)(F)F)cc32)CC1 | -6.96% (inactive) |  |
| Clc1ccc2nsnc2c1NC1=NCCN1 | 0.354% (inactive) |  |
| O=C1c2ccccc2Cc2ccccc21 | -4.33% [at 78.9 µM] (inactive) |  |
| CC(C)(C)CC(C)(C)c1ccc(OCCOCC[N+](C)(C)Cc2ccccc2)cc1 | -9.49% (inactive) |  |
| CCCCN1CCCC[C@H]1C(=O)Nc1c(C)cccc1C | -0.788% (inactive) |  |
| CCCCCCOC(=O)c1ccc(O)cc1 |  | inactive |
| CSc1cnc(C)cn1 | 5.96% [at 78.9 µM] (inactive) |  |
| CN(C)c1ccc(SC#N)cc1 | -8.32% (inactive) |  |
| O=C(Nc1ccc(Oc2ccc(Cl)cc2)c(Cl)c1)c1cc(I)cc(I)c1O | 0.374% (inactive) |  |
| NNc1nc(-c2ccccc2)cs1 | 0.843% [at 78.9 µM] (inactive) |  |
| O=C(NO)C1(NS(=O)(=O)c2ccc(Oc3ccc(F)cc3)cc2)CCOCC1 | 4.22% (inactive) |  |
| O=C(O)c1c(Cl)cccc1Cl | -0.332% (inactive) |  |
| CCCC1O[C@@H]2C[C@H]3[C@@H]4CCC5=CC(=O)C=C[C@]5(C)[C@H]4[C@@H](O)C[C@]3(C)[C@]2(C(=O)CO)O1 (stereo not given in full) |  | inactive |
| Cc1cc2c(cc1C(F)(F)F)N(C(=O)Nc1ccc(Oc3cccnc3C)nc1)CC2 | 10.3% (inactive) |  |
| ON=C1CCCC1 | -1.54% [at 78.9 µM] (inactive) |  |

| Compound | activation | Potency |
| --- | --- | --- |
| NNC(=O)c1cccc(C(=O)NN)c1 | -3.19% (inactive) |  |
| O=C(Nc1cccc([N+](=O)[O-])c1)c1cc2ccccc2cc1O | 5.87% (inactive) |  |
| CC(NN)c1ccccc1 (stereo not given) | -0.131% (inactive) |  |
| O=C(c1ccc(F)cc1)C1CCN(CCn2c(=O)[nH]c3ccccc3c2=O)CC1 | 0.512% (inactive) |  |
| N/C(=N\N=C\c1ccc(Cl)cc1)N/N=C/c1ccc(Cl)cc1 | -5.19% (inactive) |  |
| Cn1cc(C(=O)[C@@H]2CCc3nc[nH]c3C2)c2ccccc21 | -1.79% (inactive) |  |
| O=C1Cc2cc(CCN3CCN(c4nsc5ccccc45)CC3)c(Cl)cc2N1 |  | inactive |
| C1CCCC1 | 0.715% (inactive) |  |
| CCc1oc2ccccc2c1C(=O)c1cc(Br)c(O)c(Br)c1 |  | 3.01 µM (active) |
| O=[N+]([O-])c1ccccc1Nc1ccccc1 | -5.56% (inactive) |  |
| Cc1cccc(CN2CCN(C(c3ccccc3)c3ccc(Cl)cc3)CC2)c1 (stereo not given) | -0.39% [at 26.2 µM] (inactive) |  |
| Cc1onc(-c2ccccc2Cl)c1C(=O)N[C@@H]1C(=O)N2[C@@H]1SC(C)(C)[C@@H]2C(=O)O | 1.92% [at 26.2 µM] (inactive) |  |
| Oc1ccc2c(c1)-c1ccccc1C2 | -0.717% (inactive) |  |
| O=C(O)c1ccc(Cl)c(Cl)c1 | -5.46% (inactive) |  |
| CCC(C)(C)C1CCCCC1OC(C)=O (stereo not given) | -0.32% (inactive) |  |
| CCN(CCC#N)c1ccc(N=Nc2c(Cl)cc([N+](=O)[O-])cc2Cl)cc1 | -4.88% (inactive) |  |
| CN(C/C=C/C#CC(C)(C)C)Cc1cccc2ccccc12 | -0.926% (inactive) |  |
| C[n+]1ccn(Cc2ccccc2)c1 | -3.47% (inactive) |  |
| CCN(C(=O)N(CC)c1ccccc1)c1ccccc1 | 1.97% (inactive) |  |
| CCCCCCCCCCCCCCCC[N+](C)(C)CCN(Cc1ccc(OC)cc1)c1ncccn1 | -5.78% [at 26.2 µM] (inactive) |  |
